Values without a mark were called inactive. The source made the active and inactive calls. Cut-off read from the data, not from the text of the source, unless noted: active = inhibition above about 42%; inactive = the rest.

Assay [1] in a line: StAR promoter reporter inhibitors, counter-screen for LRH-1 inverse agonist project, cell-based, luminescence, high throughput (AID 651611; in the data active = inhibition above about 28%). Particulars: StAR promoter luciferase reporter counterscreen, at 3.6 µM, hits give high values.
Assay [2] has as its target Nuclear receptor subfamily 5 group A member 2 (Homo sapiens) (UniProt O00482). Description: LRH-1 (NR5A2) inverse agonists, retest, confirmation, cell-based, luminescence (AID 651613).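 Note: HEK293T cells co-transfected with LRH-1 and StAR promoter luciferase reporter; 0% = vehicle wells and 100% = parental cells lacking receptor.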 Particulars: cell-based LRH-1 luciferase reporter, inverse agonism; at 3.6 µM; hits give high values.
For assay [3], the target named is Steroidogenic factor 1 (Homo sapiens) (UniProt Q13285). Description: SF1 (NR5A1) inverse agonists, counter-screen for LRH-1 inverse agonist project, cell-based, luminescence, high throughput (AID 651614; in the data active = inhibition above about 44%;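 note: cells cotransfected with StAR promoter reporter and SF1 expression vector; 0% = vehicle on cells with receptor and 100% = vehicle on cells lacking receptor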). The settings on record: cell-based SF1 luciferase reporter, at 3.6 µM, hits give high values.
The nature of assay [4]: VP16 transactivation reporter inhibitors, counter-screen for LRH-1 inverse agonist project, cell-based, luminescence, high throughput (AID 651615; in the data active = inhibition above about 33%). Particulars: Gal4-VP16 luciferase reporter cells, at 3.6 µM, hits give high values.

Chain of Nuclear receptor subfamily 5 group A member 2 (Homo sapiens) (O00482 whole entry, looked up): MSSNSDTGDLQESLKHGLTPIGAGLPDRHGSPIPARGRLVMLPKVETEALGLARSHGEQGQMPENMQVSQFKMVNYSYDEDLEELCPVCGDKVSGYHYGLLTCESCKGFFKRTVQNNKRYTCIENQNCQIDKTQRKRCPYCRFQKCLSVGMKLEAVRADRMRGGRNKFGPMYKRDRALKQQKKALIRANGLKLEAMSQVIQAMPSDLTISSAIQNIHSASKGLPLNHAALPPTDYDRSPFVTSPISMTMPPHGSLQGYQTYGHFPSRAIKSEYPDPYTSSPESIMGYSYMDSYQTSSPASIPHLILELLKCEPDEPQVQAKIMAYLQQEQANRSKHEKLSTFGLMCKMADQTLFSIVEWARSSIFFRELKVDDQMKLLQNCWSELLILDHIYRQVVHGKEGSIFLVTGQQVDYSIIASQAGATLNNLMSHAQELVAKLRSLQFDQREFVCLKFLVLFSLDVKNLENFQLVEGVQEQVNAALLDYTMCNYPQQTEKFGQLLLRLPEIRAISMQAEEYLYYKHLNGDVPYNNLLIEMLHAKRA
Chain of Steroidogenic factor 1 (Homo sapiens) (Q13285 whole entry, looked up, the tested form may be a part): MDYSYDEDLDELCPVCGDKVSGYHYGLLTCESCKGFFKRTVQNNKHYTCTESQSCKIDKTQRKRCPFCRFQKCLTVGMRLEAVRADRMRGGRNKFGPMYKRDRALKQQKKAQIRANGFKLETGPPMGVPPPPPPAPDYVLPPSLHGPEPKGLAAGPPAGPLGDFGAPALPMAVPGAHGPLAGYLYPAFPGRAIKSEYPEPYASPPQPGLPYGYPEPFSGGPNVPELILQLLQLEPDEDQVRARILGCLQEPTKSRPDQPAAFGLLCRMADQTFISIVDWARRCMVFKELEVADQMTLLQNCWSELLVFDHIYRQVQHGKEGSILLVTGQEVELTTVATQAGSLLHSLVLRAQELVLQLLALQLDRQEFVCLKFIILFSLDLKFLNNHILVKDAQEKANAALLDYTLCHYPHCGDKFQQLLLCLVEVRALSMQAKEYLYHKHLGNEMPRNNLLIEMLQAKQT

Regarding `Cc1ccc(NC(=O)CSc2nnc(-c3n[nH]c4ccccc34)n2-c2ccccc2)c(C)c1`, the inhibition in assay [1] was 3.14%; in assay [2], 60.5% (active); in assay [3], 60.3% (active); in assay [4] it was 4.59%.
With `CCn1c2ccccc2c2cc(/C=N/n3c(-c4cc(C)[nH]n4)n[nH]c3=S)ccc21`, the inhibition in assay [1] is 11.8%; in assay [2] it was 4.98%; in assay [3], 31.7%; in assay [4], 7.75%.
The corresponding values for `CCOC(=O)N1CCN(C(=O)CSc2nc3c([nH]c4ccccc43)c(=O)n2CC)CC1` are 36.3% (active), 63.7% (active), 55.8% (active) and -25.2%.
The matching figures for `CCC(=O)N1CCN(c2ccc(NC(=O)c3ccc([N+](=O)[O-])o3)cc2Cl)CC1`: 13%, 56.2% (active), 58.2% (active) and -21.9%.
The matching figures for `CC(C)C(=O)N1CCN(c2ccccc2NC(=O)c2ccc([N+](=O)[O-])o2)CC1`: 10.9%, 59.1% (active), 42.2% and 25%.
On to `COc1ccc(OC)c(/C=N/N=C2\SCC(=O)N2Cc2ccco2)c1`, for which the inhibition in assay [1] was 10.7%; in assay [2] it was 57.4% (active); in assay [3], 45.7% (active); in assay [4] it was 5.2%.
The matching figures for `CCOc1ccc(NC(=O)CN2C(=O)NC(C)(c3ccc(OC(F)F)cc3)C2=O)cc1` (centres undefined): 18.8%, 62.6% (active), 59.2% (active) and -30.5%.
The matching figures for `O=C(Nc1ccc(S(=O)(=O)N2CCCC2)cc1)c1ccc([N+](=O)[O-])o1`: 26.2%, 58.8% (active), 62.7% (active) and 15.1%.
Take `Cc1nnc(SCC(=O)Nc2sc3c(c2C(N)=O)CCCC3)[nH]c1=O`: the inhibition in assay [1] was 10.4%; in assay [2], 46.6% (active); in assay [3] it was 29.9%; in assay [4] it was -3.51%.
On to `O=C(c1ccccc1)c1cc(-c2ccccn2)c(N2CCOCC2)s1`, for which the inhibition was -8.68% in assay [1], 68.3% (active) in assay [2], 63.4% (active) in assay [3] and 0.02% in assay [4].
The corresponding values for `COc1ccc(-n2c(/C=C(\C)O)nc(=O)c3c(C)cc(C)nc32)cc1` are 12.9%, 51.8% (active), 37.2% and 16.7%.
The corresponding values for `O=C(C[n+]1ccc(Cc2ccccc2)cc1)Nc1ccc([N+](=O)[O-])cc1Cl` are 5.98%, 54.7% (active), 45.6% (active) and 5.52%.
As for `O=[N+]([O-])c1cccc(-c2ccc3nnc(SCc4cccnc4)n3n2)c1`, the inhibition in assay [1] is 3.6%; in assay [2] it was 62.1% (active); in assay [3] it was 62% (active); in assay [4] it was 19.4%.
The corresponding values for `O=C(COC(=O)c1cccc(O)c1)Nc1ccc(N2CCOCC2)cc1` are 13.6%, 54.3% (active), 54.6% (active) and -6.64%.
The corresponding values for `N#CC1=C(N)C(C#N)(C#N)[C@H](c2c(F)cccc2F)[C@H]2CC3(CC=C12)OCCO3` are 16.1%, 60.9% (active), 54% (active) and 17.2%.
The matching figures for `CC1(C(=O)NCc2ccco2)Cc2c(-c3cccc(C(N)=O)c3)ccnc2O1` (centres undefined): 49.6% (active), 57.9% (active), 59.3% (active) and -9.28%.
For the molecule `Cc1ccc(C2CC(C(F)(F)F)n3nc(C(=O)NCc4ccco4)cc3N2)cc1` (centres undefined), the inhibition in assay [1] was 0.64%; in assay [2], 44.1% (active); in assay [3], 44.8% (active); in assay [4], -8.91%.
The matching figures for `O=C(Nc1cccnc1)c1ccc([N+](=O)[O-])o1`: 27.2%, 61.9% (active), 58.5% (active) and -15.2%.
In the case of `CCCn1c(=NC(=O)CCS(=O)(=O)c2ccccc2)sc2cc(S(N)(=O)=O)ccc21`, the inhibition in assay [1] is 1.11%; in assay [2], 32.3%; in assay [3], 31.1%; in assay [4] it was -13.8%.
The corresponding values for `COc1ccc(NC(=O)Cn2nnc(C(=O)Nc3ccccc3C)c2N)cc1` are 5.36%, 41.4% (active), 37.6% and 9.36%.
The matching figures for `OC(c1ccc2ccccc2n1)c1c(Cl)cccc1Cl` (centres undefined): 12.8%, 42.7% (active), 41.4% and 17.8%.
The matching figures for `CCCCCCCCn1c2c(c(=N)c3ccccc31)CCC2`: 78.5% (active), 110% (active), 92.8% (active) and 92.1% (active).
Turning to `Oc1ccc2ccccc2c1C=NCc1ccccc1`, the inhibition was 22.8% in assay [1], 15.3% in assay [2], 16.9% in assay [3] and 3.34% in assay [4].
The matching figures for `O=C(N/N=C/c1ccc([N+](=O)[O-])s1)C(O)c1ccccc1` (centres undefined): 25.9%, 46.7% (active), 62.2% (active) and -11.9%.
The corresponding values for `CCC(C)Nc1nc(-c2cccc(OC)c2O)nc2ccccc12` (centres undefined) are 30.8% (active), 52.4% (active), 46.3% (active) and -7%.
The matching figures for `CCCCc1c(O)nc(SCC(=O)Nc2ccc(OC)cc2)n(-c2ccc(C)c(C)c2)c1=O`: 24%, 60% (active), 51% (active) and -5.8%.

For the origin of these results see PubChem BioAssay.
